test system: DRIVER-selected RNA biosensor (aptazyme) pool; experiment: maximum fold change of ribozyme cleavage across biosensor pool versus no-compound control; higher = stronger biosensor response (ligand inhibits cleavage); settings: 10 µM
How it was run: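 A pool of 1,730 ribozyme biosensors, resynthesized on an array, was transcribed with T7 at 37°C for 15–30 min in 9 mM rNTPs, with one compound present at a final 10 µM (added from a 10x DMSO stock). Reverse transcription followed at 50°C, and the cleaved and uncleaved products were PCR-barcoded and counted by Illumina sequencing. The reported fold change of cleavage is the highest value across all biosensors, taken as the ratio of cleaved:uncleaved read fractions relative to a no-compound condition and corrected with reference sequences.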

SMILES	maximum fold change
c1sc2c(c1CN1CCC3(CC1)OCCO3)CCCC2	2.61
COC(=O)/C(C#N)=C/c1c(Oc2ccccc2Cl)nc2ccccn2c1=O	3.58
Cc1ccccc1-c1nnc(SCC(=O)N2CCC(C)CC2)o1	1.91
CCOC(=O)c1cnc2c(OC)cccc2c1NCCCN(CC)CC	6.68
COc1ccc(-c2nc(CS(=O)(=O)CC(=O)NC3CCC(C)CC3)c(C)o2)cc1 (stereo unspecified)	2.18
Cn1c(=O)[nH]c(=O)c2c1nc(NCCCn1ccnc1)n2CCCc1ccccc1	1.96
C=Cc1ccc(Cn2c(C)c(CNCCc3ccccc3)c(C(=O)O)c2C)cc1	2.07
CCOc1ccccc1CNC(=O)c1ccc(CS(=O)Cc2ccc(Cl)cc2)o1 (stereo unspecified)	4.15
CCc1ccc2oc(C(=O)N(Cc3ccccc3F)C3CCS(=O)(=O)C3)c(C)c2c1 (stereo unspecified)	4.9
Cc1c(C(=O)NC2CCCCCC2)sc2ncnc(N3CCCCC3C)c12 (stereo unspecified)	2.58
CCOC(=O)c1ccc(S(=O)(=O)N2CCOCC2)cc1	1.53
N#C/C(=Cc1c(Oc2ccccc2)nc2n(c1=O)cccc2)/c1nc2c(s1)cccc2	21
CCOC(=O)C1=C(C)NC2=C(C(=O)c3ccccc32)C1c1ccc(C(F)(F)F)cc1 (stereo unspecified)	2.29
COc1cccc(-c2cc(C(=O)NC3CCCc4ccccc43)[nH]n2)c1 (stereo unspecified)	1.96
O=C1NC2(CCCCC2)N(C(=O)c2ccc(Cl)cc2)C2=C1CCCC2	2.89
COc1ccc(cc1)C1=N/C(=Cc2cc(OC)ccc2OC)/C(=O)O1	1.9

SMILES	maximum fold change
CCOC(=O)c1cnc2c(C)c(Cl)ccc2c1NCCCN1CCOCC1	12.1
CC1CCN(c2ncnc3sc4c(c23)CCC(C)C4)CC1 (stereo unspecified)	3.18
Cc1oc(-c2ccccc2F)nc1CS(=O)(=O)CC(=O)N1CCC(Cc2ccccc2)CC1	4.04
c1cc(-c2nc3cc(Oc4ccc5[nH]c(-c6ccncc6)nc5c4)ccc3[nH]2)ccn1	14.3
COc1ccc(-c2cn3c(C)c(C(=O)NCCCOC(C)C)sc3n2)cc1	2.79
COc1cc(CNCc2c(C(=O)O)c(C)n(Cc3ccc(F)cc3)c2C)cc(OC)c1OC	3.4
O=C(c1ccc(CS(=O)c2cccc(Cl)c2)o1)N1CCN(C2CCCCC2)CC1 (stereo unspecified)	2.71
Cc1c(CNC(C)CCc2ccccc2)c(C(=O)O)c(C)n1Cc1cccc(Cl)c1 (stereo unspecified)	4.02
c1cncc(-c2nc3cc(Oc4ccc5[nH]c(-c6cccnc6)nc5c4)ccc3[nH]2)c1	12.5
Cn1c(-c2ccc3c(c2)OCO3)cnc1NCc1cc(Br)ccc1F	3.3
N#C/C(=Cc1c(Oc2ccc(cc2)C)nc2n(c1=O)cccc2)/C(=O)OC	5.19
Cc1c(C(=O)N2CCN(C)CC2)sc2ncnc(N3CCN(c4ccccn4)CC3)c12	2.67
Cc1cc(C)c2c(-n3cccc3)c(C(=O)NCc3ccc4c(c3)OCO4)sc2n1	5.23
O=c1c2cccnc2n(Cc2ccc(Cl)cc2)c(=O)n1CCc1ccccc1	2.13
CCOC(=O)c1cnc2c(C)c(Cl)ccc2c1NCc1ccco1	6.11

From the supplement of paper PMC9477273
